Reference: PubChem BioAssay
Calls of active or inactive are those of the source. How the calls were made is not given here.

Assay: Brca1-Bard1 BiLC signal decrease – luminescence, single concentration, counter-screen for Mdm2/MdmX interaction inhibitor project, confirmation (AID 504668)
Settings: Brca1/Bard1 bimolecular luciferase complementation counterscreen, at 8 µM, hits give high values

**Q.** With `CCCCN(CC)CCNC(=O)c1cc2c(-c3ccc(Cl)cc3)nn(C)c2s1` as the molecule, how does the inhibition read?
**A.** 31.2% (active)

**Q.** With `C/C(=N\NC(=O)COc1cccc(C)c1)c1ccc2ccccc2c1O` as the molecule, how does the inhibition read?
**A.** 33.6% (active)

**Q.** Which inhibition does the source give for `CCOc1ccc(N=Nc2ccc(O)c3ncccc23)cc1` here?
**A.** 23.3% (active)

**Q.** With `O=C(N/N=C/c1cc(Br)ccc1O)c1cccc(N2CCCC2=O)c1` as the molecule, how does the inhibition read?
**A.** 31.4% (active)

**Q.** With `CCOc1ccc(C(=O)N/N=C(\c2ccccc2)c2ccccn2)cc1` as the molecule, how does the inhibition read?
**A.** 30.1% (active)

**Q.** For `CC(C)[C@@H]1CC[C@@H](C)C[C@H]1OC(=O)C[n+]1cc(-c2ccc(Cl)cc2)n2c1CCCCC2`, which inhibition is on record?
**A.** 28.7% (active)

**Q.** Which inhibition does the source give for `Cc1ccc2nc(-c3ccccn3)c(Nc3ccccc3C)n2c1` here?
**A.** 35.8% (active)

**Q.** With `O=C(CCl)N1N=C(c2ccco2)CC1c1ccco1` (stereo not given) as the molecule, how does the inhibition read?
**A.** 31.2% (active)

**Q.** For `O=C(N/N=C(\Cc1ncc[nH]1)c1ccccc1)c1ccccc1`, which inhibition is on record?
**A.** 24.8% (active)

**Q.** With `Cc1ccccc1-c1cc(C(=O)Nc2sc(C(=O)OC(C)C)c(C)c2C#N)c2ccccc2n1` as the molecule, how does the inhibition read?
**A.** 23.7% (active)

**Q.** Which inhibition does the source give for `O=C(c1ccc(Br)cc1)C(CN1CCOCC1)c1ccccc1` (stereo not given) here?
**A.** 24.6% (active)

**Q.** For `CN1C(=O)/C(=C\c2cc(N=Nc3ccccc3)ccc2O)SC1=S`, which inhibition is on record?
**A.** 34.4% (active)

**Q.** With `Cc1ccccc1-c1cc(C(=O)Nc2nc3c(s2)CCCC3)c2ccccc2n1` as the molecule, how does the inhibition read?
**A.** 34.9% (active)

**Q.** With `COc1cc(C(=O)N/N=C(\Cc2ncc[nH]2)c2ccccc2)cc(OC)c1OC` as the molecule, how does the inhibition read?
**A.** 23.7% (active)

**Q.** With `Cn1nc(-c2ccccn2)nc2c(=O)n(C)c(=O)nc1-2` as the molecule, how does the inhibition read?
**A.** 33.8% (active)

**Q.** With `CCN(CC)CCCN=C1N[C@@H](c2cccc(C(F)(F)F)c2)C(C(=O)OC)=C(C)N1CC` as the molecule, how does the inhibition read?
**A.** 30.4% (active)

**Q.** For `C#CCOCCOCCOCCNc1nc(N2CCN(C(=O)CCCCCCCCCCNC(=O)[C@H](CO)n3cc(CCCSC)nn3)CC2)nc(N2CCN(C(=O)CCCCCCCCCCNC(=O)[C@H](CCCCN)n3cc(C[C@@H](C)CC)nn3)CC2)n1`, which inhibition is on record?
**A.** 26.6% (active)

**Q.** For `Cc1noc(-c2ccc(C(F)(F)F)cc2)c1NC(=O)Nc1ccc(Cl)cc1`, which inhibition is on record?
**A.** 24.2% (active)

**Q.** For `Cc1ccc(/C=C2\SC(=S)N(CCCC(=O)N3CCOCC3)C2=O)cc1`, which inhibition is on record?
**A.** 30.5% (active)

**Q.** With `CCN(CC)c1ccc(/C=N/NC(=O)CCC(=O)NCc2ccccc2)c(O)c1` as the molecule, how does the inhibition read?
**A.** 33.7% (active)

**Q.** Which inhibition does the source give for `COc1cccc(Nc2nc(NCCO)c3ccccc3n2)c1` here?
**A.** 27.7% (active)

**Q.** With `COc1cccc(/C=N/Nc2ncnc(Cl)c2N)c1O` as the molecule, how does the inhibition read?
**A.** 30.7% (active)

**Q.** For `O=[N+]([O-])c1cc(-c2nc(-c3ccncc3)no2)ccc1Cl`, which inhibition is on record?
**A.** 23.3% (active)

**Q.** For `COc1ccc(/C=C2\SC(=S)N(CCC(=O)NCCc3ccc(O)cc3)C2=O)cc1`, which inhibition is on record?
**A.** 27.4% (active)

**Q.** For `COc1cc(/C=C/C(=O)c2ccc(O)cc2)ccc1OCC#N`, which inhibition is on record?
**A.** 35.9% (active)

**Q.** Which inhibition does the source give for `O=C(/C=C/c1ccc(Cl)cc1)c1ccc([N+](=O)[O-])o1` here?
**A.** 31.4% (active)

**Q.** With `CC(Oc1ccc(Br)cc1)C(=O)Nc1nc(-c2ccccn2)cs1` (stereo not given) as the molecule, how does the inhibition read?
**A.** 35.4% (active)

**Q.** Which inhibition does the source give for `CCN(CC)S(=O)(=O)c1cc(OC)ccc1N=Nc1ccc(O)c2ncccc12` here?
**A.** 35.8% (active)

**Q.** For `O=C(/C=C/c1ccc(OCc2c(F)cccc2Cl)cc1)N1CCOCC1`, which inhibition is on record?
**A.** 27.7% (active)

**Q.** Which inhibition does the source give for `COc1ccc([C@@H]2[C@@H]3C(=O)N(C(C)(C)C)C(=O)[C@@H]3[C@]3(Cc4ccccc4)C(=O)N(c4ccc(C(F)(F)F)cc4)C(=O)N23)cc1` here?
**A.** 27.8% (active)

**Q.** For `Cc1cc(C(=O)CSc2nnc3ccccn23)c(C)n1-c1ccccc1`, which inhibition is on record?
**A.** 29.6% (active)

**Q.** For `Oc1ccc(N=Nc2ccc3c(c2)OCCO3)c2ncccc12`, which inhibition is on record?
**A.** 26.2% (active)

**Q.** With `O=C(N/N=C/c1ccccc1O)c1cccc(C(F)(F)F)c1` as the molecule, how does the inhibition read?
**A.** 35.8% (active)

**Q.** Which inhibition does the source give for `CCOc1ccc(CNC(=O)c2cc3oc4ccccc4c3n2C)cc1` here?
**A.** 25.6% (active)

**Q.** Which inhibition does the source give for `O=C(Nc1ccc(F)c(Cl)c1)Nc1csc2ccccc12` here?
**A.** 35% (active)

**Q.** Which inhibition does the source give for `COc1cc(/C=C2\SC(=Nc3ccc(O)cc3)NC2=O)cc(OC)c1OC` here?
**A.** 28.2% (active)

**Q.** Which inhibition does the source give for `COc1ccccc1C(NC(C)=O)c1cc(Cl)c2cccnc2c1O` (stereo not given) here?
**A.** 31.2% (active)

**Q.** For `O=C(/C=C/c1ccccc1)NC(NC(=S)Nc1ccc(Cl)cc1Cl)C(Cl)(Cl)Cl` (stereo not given), which inhibition is on record?
**A.** 23.4% (active)

**Q.** Which inhibition does the source give for `CN1CCc2c(sc(NC(=O)c3ccc(S(=O)(=O)N4CCc5ccccc54)cc3)c2C(N)=O)C1` here?
**A.** 24.1% (active)

**Q.** For `Cc1ccc2[nH]c(C(=O)N/N=C/c3ccccc3O)c(C)c2c1`, which inhibition is on record?
**A.** 25.3% (active)
